# Sampled rows, rich in hits. Any-hit rate of the full collection: about 1.5%.
# IDE cell inh: human IDE inhibitors in live cells, primary screen, fluorescence polarization, HEK cells, FAbetaB substrate | Insulin-degrading enzyme (Homo sapiens), P14735 | FAbetaB cleavage | inhibition, % at 5.59 µM | 320,000 tested, 0.41% active | AID 434962, 2010;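 active = percent inhibition above the average of all tested compounds plus 3 SD, set per screening campaign, cut at about 16% in these data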;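 note: IDE supplied by intact live HEK cells; FP after avidin binding of uncleaved biotin substrate so inhibition keeps polarization high; 0% = DMSO wells and 100% = 60 µM reference IDE inhibitor Ii1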
# Bcl-xL primary: inhibitors of human Bcl-xL, primary screen, biochemical, fluorescence polarization, HTS | Bcl-2-like protein 1 (Homo sapiens), Q07817 | GST-Bcl-xL / FITC-Bim BH3 peptide fluorescence polarization | inhibition, % at 10.9 µM | 320,000 tested, 0.7% active | AID 2129, 2009;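 active = inhibition above the mean of all tested compounds plus 3 SD, cutoff set per campaign, cut at about 30% in these data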;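 note: 0% = DMSO wells and 100% = unlabeled Bim-BH3 peptide competitor; inhibitors lower millipolarization by displacing the labeled peptide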
# MEX-5 binding: MEX-5 zinc finger RNA-binding disruptors – biochemical, C. elegans, fluorescence polarization, MLPCN library, primary screen. Zinc finger protein mex-5 (Caenorhabditis elegans), Q9XUB2. MEX-5/FITC-TCR2 RNA binding; hits give low values. activity score (negative = inhibition of binding), % at 10 µM. 300,000 tested, 0.38% active;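 active = inhibition past about -25% in most replicates, and total fluorescence under double the plate's negative control median, limit read from the data; inconclusive = replicates evenly split on the limit, or fluorescence at least double controls; inactive = too little inhibition in most replicates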;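 note: 0% = DMSO and -100% = 5 µM competing unlabeled TCR2 RNA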
# GLD-1 TGE inh: GLD-1/TGE RNA complex disruptors, primary screen, biochemical, fluorescence polarization. Female germline-specific tumor suppressor gld-1 (Caenorhabditis elegans), Q17339. purified GLD-1 + fluorescein TGE RNA. inhibition, % at 5.96 µM. 320,000 tested, 0.44% active;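 active = percent inhibition above a per-plate cutoff, the plate mean of test compounds plus 3 SD, cut at about 30% in these data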;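 note: 0% = DMSO wells with GLD-1 and probe and 100% = wells lacking GLD-1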
# Target sequence (Q17339 whole entry, looked up): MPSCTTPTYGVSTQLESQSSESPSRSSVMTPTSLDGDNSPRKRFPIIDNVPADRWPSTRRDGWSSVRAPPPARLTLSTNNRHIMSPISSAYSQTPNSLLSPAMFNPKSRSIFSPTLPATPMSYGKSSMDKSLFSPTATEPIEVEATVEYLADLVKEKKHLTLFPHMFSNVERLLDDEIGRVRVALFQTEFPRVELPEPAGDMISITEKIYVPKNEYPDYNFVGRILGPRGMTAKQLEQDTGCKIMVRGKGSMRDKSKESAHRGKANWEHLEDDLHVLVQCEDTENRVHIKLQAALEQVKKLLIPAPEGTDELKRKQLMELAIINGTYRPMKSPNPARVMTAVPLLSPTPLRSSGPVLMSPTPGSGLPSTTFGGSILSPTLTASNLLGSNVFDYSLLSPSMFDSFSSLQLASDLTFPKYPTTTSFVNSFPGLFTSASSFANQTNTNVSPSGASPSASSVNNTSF
# IDE cell activ: human IDE activators in live cells, primary screen, fluorescence polarization, HEK cells, FAbeta-B substrate. AID 493087, 2011. activation, % at 5.96 µM. Insulin-degrading enzyme (Homo sapiens), P14735. 340,000 tested, 0.073% active. FAbeta-B cleavage; 0% vehicle, 100% cell-free pure enzyme wells;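 active = activation above the mean of all tested compounds plus 3 SD, set per screening campaign, cut at about 17% in these data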
# MCL1-BIM inh: inhibitors of MCL1 binding to BIM-BH3, primary screen, biochemical, fluorescence polarization; Induced myeloid leukemia cell differentiation protein Mcl-1 (Homo sapiens), Q07820; inhibition, % at 10.9 µM; AID 2057, 2009; 320,000 tested, 0.68% active; GST-MCL1 / FITC-Bim-BH3 fluorescence polarization;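 active = inhibition above the mean inhibition of all tested compounds plus 3 SD, set per campaign, cut at about 40% in these data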;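 note: 0% = DMSO wells and 100% = unlabeled Bim-BH3 peptide control; higher means more loss of mP so more displacement of Bim peptide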
# BCLXL inh confirm: Bcl-xL inhibitors blocking Bim BH3 binding, confirmation, counter-screen for MCL1 inhibitor project, biochemical, fluorescence polarization | shares compounds with MCL1-BIM inh | 1,700 tested, 54% active | inhibition, % at 10.9 µM | GST-Bcl-xL / FITC-Bim BH3 peptide FP binding;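 active = inhibition above a cutoff equal to the mean inhibition of all tested compounds plus 3 SD, cut at about 30% in these data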;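 note: 0% = DMSO wells and 100% = unlabeled Bim BH3 control peptide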
# MCL1 BIM confirm: inhibitors of MCL1 binding to BIM-BH3, confirmation, biochemical, fluorescence polarization, triplicate. AID 2168, 2009. shares compounds with MCL1-BIM inh. GST-MCL1 / FITC-Bim-BH3 fluorescence polarization. inhibition, % at 10.9 µM. 1,700 tested, 61% active;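 active = inhibition above the average of all tested compounds plus 3 SD, cut at about 40% in these data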;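 note: 0% = DMSO wells and 100% = unlabeled Bim-BH3 control peptide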
# Numbers without * were called inactive; ? = inconclusive; . = no result given.
SMILES,IDE cell inh,Bcl-xL primary,MEX-5 binding,GLD-1 TGE inh,IDE cell activ,MCL1-BIM inh,BCLXL inh confirm,MCL1 BIM confirm
CC1(C)CC(=O)C/C(=N/NC(=O)COc2ccc(Cl)cc2Cl)C1,-1,5,-1,23,-10,15,.,.
CN1CCCC(C#CC(O)(c2ccccc2)c2ccccc2)C1 (stereo not given),-3,6,-1,3,6,-1,.,.
O=C(Nc1ccc(Nc2ccncc2)cc1)c1ccc(Nc2ccnc3ccc([N+](=O)[O-])cc23)cc1[N+](=O)[O-],8,-3,-1,-7,-4,43*,13,27
CCC(=O)N1CCN(c2ccccc2NC(=O)COc2ccc(C(C)C)cc2)CC1,-4,5,-2,-3,-1,5,.,.
O=C(CN(c1ccccc1)S(=O)(=O)c1ccccc1[N+](=O)[O-])N1CCCC1,3,3,1,1,1,7,.,.
O=C(Oc1ccc2c(c1)O/C(=C\c1ccncc1)C2=O)c1cccs1,7,78*,-5,84*,.,82*,34*,46*
Nc1ncncc1-c1ccccc1Cl,.,.,.,.,5,.,.,.
Cc1ccc(C=Nc2cccnc2N)cc1,-4,60*,-8,80*,4,70*,11,13
COCCN(CCOC)Cc1c(O)ccc2c1O/C(=C\c1ccco1)C2=O,6,106*,?,72*,0,110*,107*,118*
Fc1ccc(NCc2cccnc2)cc1F,-3,64*,?,24,4,71*,70*,91*
Oc1cc(Nc2cccnc2)cc2cccnc12,-2,.,.,4,5,.,.,.
CCN(CC)C(=O)CSc1nnc2nnc3cc(Cl)ccc3n12,13,93*,-32*,123*,10,88*,65*,79*
Cn1c(SCCOc2ccc(F)cc2)nnc1-c1ccncc1,9,-1,1,-4,-6,-2,.,.
Cc1cc(C)cc(N2CC(C(=O)NC3CCCCC3)CC2=O)c1 (stereo not given),3,1,1,-1,4,2,.,.
CCOC(=O)COc1nc2c(c(-c3ccco3)c1C#N)CCc1ccccc1-2,-3,-3,1,8,.,3,.,.
O=C(/C=C/c1ccco1)N(c1ccccn1)c1ccccn1,-2,24,-2,10,-3,56*,22,53*
Cc1ccc(-c2nn(-c3ccc(F)cc3)cc2C(=O)N(C)CC(=O)Nc2ccc(N3CCOCC3)cc2)cc1,-2,-4,0,7,2,-1,.,.
COc1ccccc1-n1c(C)c2c(OC)cccc(=O)c2c1C,1,39*,1,30,5,40*,21,24
O=C1CSCC(=O)N1c1ccccc1,2,2,1,0,3,3,.,.
CCCc1ccc(/C=C2\C(=O)c3ccccc3C(O)=C2C(=O)OCC)cc1,5,15,2,18,.,28,.,.
CCc1n[nH]c(=S)n1/N=C/c1cc(OC)cc([N+](=O)[O-])c1O,0,5,-7,4,5,60*,16,68*
Cc1ccc(N2C(=O)[C@@H]3[C@H](C2=O)C2CCCN2[C@@H]3C(=O)c2ccccc2)cc1 (stereo not given in full),-1,78*,-16,48*,-9,81*,64*,76*
CCC(=O)c1c[nH]c(C(=O)N2CCOCC2)c1,2,-1,-2,1,9,-3,.,.
Cc1cccc(N2CCN(C(=O)CCCn3c(=O)[nH]c4ccsc4c3=O)CC2C)c1 (stereo not given),2,3,-1,1,2,1,.,.
Cc1cc(C2(O)C(=O)Nc3ccccc32)ccc1F (stereo not given),-3,4,-3,5,-2,79*,14,24
SMILES,IDE cell inh,Bcl-xL primary,MEX-5 binding,GLD-1 TGE inh,IDE cell activ,MCL1-BIM inh,BCLXL inh confirm,MCL1 BIM confirm
COc1ccccc1N(CC(=O)NCc1ccco1)S(=O)(=O)c1ccc(C)cc1,2,11,-2,-1,-2,47*,33*,79*
CCOC(=O)c1c(OCC)[nH]c2c1cc(O)c1ccccc12,-3,16,-1,16,-1,42*,56*,73*
CC(C)(CCO)Nc1ncnc2onc(-c3ccc(F)cc3)c12,-5,7,-1,12,3,12,.,.
COc1ccc(C2CC(=O)C(C=NCC(C)C)=C(O)C2)cc1 (stereo not given),.,.,1,.,2,.,.,.
CCC(NC(=O)CNC(=O)c1ccc2c(c1)OCO2)c1ccc(Br)cc1 (stereo not given),.,.,.,.,0,.,.,.
O=C(C1CCCO1)N1CCN(C(=S)Nc2ccccc2F)CC1 (stereo not given),-2,4,0,10,1,3,.,.
CCC(C)NC(=O)c1cn(CC)c2ccc(S(=O)(=O)N3CCCCCC3)cc2c1=O (stereo not given),-1,-2,-2,-5,3,-6,.,.
O=c1oc2ccccc2c2oc3cc(O)c(O)cc3c12,-4,29,0,1,-3,71*,34*,74*
COc1ccc(C(C)NC(=O)c2ccncc2)cc1OC (stereo not given),-7,3,0,0,-2,2,.,.
CN1CCc2cccc3c2C1Cc1ccc(O)c(O)c1-3 (stereo not given),0,33*,-83*,7,-4,49*,46*,70*
CCCN(CCC)C(=O)c1ccc2c(c1)N(CC)C(=O)c1ccccc1S2(=O)=O,11,117*,2,72*,1,127*,8,5
CCOc1ccc(N=Nc2c(=O)[nH]n3c(=O)c4c([nH]c23)CCCC4)cc1,-2,16,?,-3,4,11,.,.
O=C(c1ccco1)[C@@H]1[C@@H]2C(=O)N(c3ccccc3)C(=O)[C@@H]2C2c3ccccc3C=CN21 (stereo not given in full),9,79*,-30*,69*,1,79*,60*,77*
COc1ccc(CCN2C(=O)N[C@@H](CCC(=O)O)C2=O)cc1,5,5,0,-7,-5,6,.,.
